Results from PubChem BioAssay (Tox21).
Where “and” joins values, the source holds several entries; their conditions need not be identical. Equal values may be shown once. Inconclusive results are not listed. Some structures have more than one record in an assay (separate samples or runs), and their calls can disagree. Calls of active or inactive are those of the source. Unless noted, calls come from the whole dose curve.

Tested on: not listed separately
Experiment: qHTS assay for small molecule activators of the heat shock response signaling pathway (AID 743210; active = well fitted activation curve with a large enough effect in the signal ratio in the repeat runs, with a control signal flat, not every such curve was filed as active; the % refers to the signal ratio)
Conditions: HeLa HSE-bla reporter, beta-lactamase ratio, 5 h; series mostly up to 62.6 µM; activation: at the top concentration
Procedure, shortened: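 Heat shock element–beta-lactamase HeLa reporter cells; qHTS with compounds for 5 h at 37 C; detection by FRET substrate fluorescence after 2.5 h at RT.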
% is set by controls: 0 for no effect and ±100 for the full control effect.

Structure (SMILES)	activation	outcome
O=S1(=O)OC(c2cc(Br)c(O)c(Br)c2)(c2cc(Br)c(O)c(Br)c2)c2ccccc21	-0.687% (inactive)	–
C[C@H]1CNCCc2ccc(Cl)cc21	-0.704% (inactive)	–
CCOC(=O)[C@]1(c2ccccc2)Oc2ccccc2[C@@H]1N	0.139% (inactive)	–
O=C(O)C(F)(F)C(F)(F)C(F)(F)C(F)(F)C(F)(F)C(F)(F)C(F)(F)C(F)(F)C(F)(F)C(F)(F)F	0.0976% (inactive)	–
Cc1cc(=O)[nH]o1	-0.165% [at 81.1 µM] (inactive)	–
Nc1nc(=S)[nH][nH]1	-0.726% (inactive)	–
CC(C)=CCOc1c2occc2cc2ccc(=O)oc12	0.261% (inactive)	–
COc1cc(Cl)c(OC)cc1Cl	-0.0463% (inactive)	–
COC(=O)C(C)N(C(=O)Cc1ccccc1)c1c(C)cccc1C (stereo unspecified)	-0.0286% (inactive)	–
CC[C@H]1C[C@H]2[C@@H]3CCC4=CC(=O)CC[C@@H]4[C@H]3CC[C@]2(C)[C@H]1O	-1.05% (inactive)	–
COc1nn(C(=O)NS(=O)(=O)c2ccccc2OC(F)(F)F)c(=O)n1C	-0.148% (inactive)	–
CC(C)N(CCC(C(N)=O)(c1ccccc1)c1ccccn1)C(C)C (stereo unspecified)	-1.1% (inactive)	–
O=C(CBr)OCc1ccccc1	1.92% (inactive)	–
C=CCC1([C@H](C)CCC)C(=O)NC(=O)NC1=O	-0.467% [at 81.1 µM] (inactive)	–
CCCCC(CC)COP(=O)(Oc1ccccc1)Oc1ccccc1 (stereo unspecified)	3.75% (inactive)	–
C(=NC1CCCCC1)=NC1CCCCC1	–	inactive
Clc1cccc2ccccc12	-0.027% (inactive)	–
CO/C=C(/C(=O)OC)c1ccccc1COc1cccc(C(F)(F)F)n1	2.33% (inactive)	–
CC1(C)CCC(Cc2ccc(Cl)cc2)C1(O)Cn1cncn1 (stereo unspecified)	4.28% (inactive)	–
O=NN1CCCCCC1	-1.9% (inactive)	–
COCCOCCO	3.7% (inactive)	–
CCC(COC(=O)c1cc(OC)c(OC)c(OC)c1)(c1ccccc1)N(C)C (stereo unspecified)	0.117% (inactive)	–
C=CC(=O)OC	-0.174% [at 81.1 µM] (inactive)	–
CCCCCCCCCCOC(=O)c1ccccc1C(=O)OCCCCCCCCCC	1.48% (inactive)	–
C=CCN1CC[C@]23c4c5ccc(O)c4O[C@H]2C(=O)CC[C@@]3(O)[C@H]1C5	-0.35% (inactive)	–

Tested on: not listed separately
Experiment: qHTS assay to identify small molecule agonists of the peroxisome proliferator-activated receptor delta (PPARd) signaling pathway - cell viability counter screen (AID 743211; active = well fitted cell-killing curve with a large enough effect in the repeat runs; note: nearly all actives have a fitted effect of over 55% in size; note: potency is the fitted concentration of half-maximal effect)
Conditions: PPARd-bla HEK293H viability, CellTiter-Glo luminescence, 17 h; series mostly up to 62.6 µM; activity change, negative = cytotoxicity: at the top concentration
Procedure, shortened: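 Viability was measured as CellTiter-Glo luminescence (30 min, room temperature) in the same wells as the beta-lactamase readout. GeneBLAzer PPARd UAS-bla HEK293H cells received compound after 5 h plating and were incubated 17 h at 37 C.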

Structure (SMILES)	activity change, negative = cytotoxicity	Potency
C[C@H]1CNCCc2ccc(Cl)cc21	-14% (inactive)	–
CCOC(=O)[C@]1(c2ccccc2)Oc2ccccc2[C@@H]1N	–	54.9 µM (active)
O=C(O)C(F)(F)C(F)(F)C(F)(F)C(F)(F)C(F)(F)C(F)(F)C(F)(F)C(F)(F)C(F)(F)C(F)(F)F	2.51% (inactive)	–
Cc1cc(=O)[nH]o1	1.89% [at 81.1 µM] (inactive)	–
COc1cc(Cl)c(OC)cc1Cl	-12.9% (inactive)	–
CC1(C)[C@H](C=C(Cl)Cl)[C@@H]1C(=O)O[C@@H](C#N)c1cccc(Oc2ccccc2)c1	-7.08% (inactive)	–
COc1nn(C(=O)NS(=O)(=O)c2ccccc2OC(F)(F)F)c(=O)n1C	7.93% (inactive)	–
c1ccc(CN2CCNCC2)cc1	-0.906% [at 232 µM] (inactive)	–
CC(C)N(CCC(C(N)=O)(c1ccccc1)c1ccccn1)C(C)C (stereo unspecified)	-8.27% (inactive)	–
O=C(CBr)OCc1ccccc1	-0.931% (inactive)	–
CN1C(=O)C(O)N=C(c2ccccc2)c2cc(Cl)ccc21 (stereo unspecified)	2.49% [at 81.1 µM] (inactive)	–
C=CCC1([C@H](C)CCC)C(=O)NC(=O)NC1=O	3.65% [at 81.1 µM] (inactive)	–
COP(=S)(OC)Oc1cc(Cl)c(I)cc1Cl	-10.2% (inactive)	–
C(=NC1CCCCC1)=NC1CCCCC1	–	inactive and 21.9 µM (active)
CC1(C)CCC(Cc2ccc(Cl)cc2)C1(O)Cn1cncn1 (stereo unspecified)	-28.3% (inactive)	–
O=NN1CCCCCC1	1.76% (inactive)	–
CCCCN(N=O)C(=N)N[N+](=O)[O-]	-0.344% [at 81.1 µM] (inactive)	–
COCCOCCO	-16.5% (inactive)	–
C=CC(=O)OC	1.38% [at 81.1 µM] (inactive)	–
CCCCCCCCCCOC(=O)c1ccccc1C(=O)OCCCCCCCCCC	0.412% (inactive)	–
C=CCN1CC[C@]23c4c5ccc(O)c4O[C@H]2C(=O)CC[C@@]3(O)[C@H]1C5	6.34% (inactive)	–

Target: Peroxisome proliferator-activated receptor delta (Homo sapiens) (UniProt Q03181)
Experiment: qHTS assay to identify small molecule agonists of the peroxisome proliferator-activated receptor delta (PPARd) signaling pathway (AID 743212)
Conditions: HEK293H PPARd-UAS-bla, beta-lactamase FRET ratio, 17 h; series mostly up to 62.6 µM; activation: at the top concentration
Procedure, shortened: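 Beta-lactamase reporter read by fluorescence (LiveBLAzer B/G FRET, 2 h, room temperature). Test agents, in DMSO, incubated at 37 C with PPARd-bla HEK293H cells.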

Chain of Peroxisome proliferator-activated receptor delta (Homo sapiens) (Q03181 whole entry, looked up): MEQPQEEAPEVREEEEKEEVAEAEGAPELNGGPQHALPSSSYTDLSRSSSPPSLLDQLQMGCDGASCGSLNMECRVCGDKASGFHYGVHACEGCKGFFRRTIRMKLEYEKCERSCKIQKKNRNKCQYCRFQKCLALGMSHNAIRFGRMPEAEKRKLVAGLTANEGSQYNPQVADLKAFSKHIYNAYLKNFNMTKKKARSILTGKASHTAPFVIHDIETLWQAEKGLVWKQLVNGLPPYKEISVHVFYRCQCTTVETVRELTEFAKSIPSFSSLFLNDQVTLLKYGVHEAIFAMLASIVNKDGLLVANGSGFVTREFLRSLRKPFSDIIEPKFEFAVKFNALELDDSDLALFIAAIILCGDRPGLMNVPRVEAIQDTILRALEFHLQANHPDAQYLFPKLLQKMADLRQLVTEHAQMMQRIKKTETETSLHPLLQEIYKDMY

Structure (SMILES)	activation
O=S1(=O)OC(c2cc(Br)c(O)c(Br)c2)(c2cc(Br)c(O)c(Br)c2)c2ccccc21	-0.173% (inactive)
C[C@H]1CNCCc2ccc(Cl)cc21	-4.63% (inactive)
CCOC(=O)[C@]1(c2ccccc2)Oc2ccccc2[C@@H]1N	-0.789% (inactive)
Cc1cc(=O)[nH]o1	0.73% [at 81.1 µM] (inactive)
Nc1nc(=S)[nH][nH]1	-2.84% (inactive)
CC(C)=CCOc1c2occc2cc2ccc(=O)oc12	2.96% (inactive)
COC(=O)C(C)N(C(=O)Cc1ccccc1)c1c(C)cccc1C (stereo unspecified)	-2.35% (inactive)
CC[C@H]1C[C@H]2[C@@H]3CCC4=CC(=O)CC[C@@H]4[C@H]3CC[C@]2(C)[C@H]1O	-7.43% (inactive)
COc1nn(C(=O)NS(=O)(=O)c2ccccc2OC(F)(F)F)c(=O)n1C	-4.62% (inactive)
c1ccc(CN2CCNCC2)cc1	-3.62% [at 232 µM] (inactive)
CC(C)N(CCC(C(N)=O)(c1ccccc1)c1ccccn1)C(C)C (stereo unspecified)	1.33% (inactive)
O=C(CBr)OCc1ccccc1	0.0806% (inactive)
CN1C(=O)C(O)N=C(c2ccccc2)c2cc(Cl)ccc21 (stereo unspecified)	3.45% [at 81.1 µM] (inactive)
C=CCC1([C@H](C)CCC)C(=O)NC(=O)NC1=O	-3.58% [at 81.1 µM] (inactive)
CCCCC(CC)COP(=O)(Oc1ccccc1)Oc1ccccc1 (stereo unspecified)	-0.271% (inactive)
COP(=S)(OC)Oc1cc(Cl)c(I)cc1Cl	0.425% (inactive)
C(=NC1CCCCC1)=NC1CCCCC1	-5.02% [at 81.1 µM] (inactive)
Clc1cccc2ccccc12	-1.71% (inactive)
O=C(CBr)c1ccccc1	0.81% [at 81.1 µM] (inactive)
CC1(C)CCC(Cc2ccc(Cl)cc2)C1(O)Cn1cncn1 (stereo unspecified)	0.096% (inactive)
CCCCN(N=O)C(=N)N[N+](=O)[O-]	-1.78% [at 81.1 µM] (inactive)
Nc1ccc(N=Nc2ccc(-c3ccc(N=Nc4c(S(=O)(=O)O)cc5cc(S(=O)(=O)O)c(N=Nc6ccccc6)c(O)c5c4N)cc3)cc2)c(N)c1	-0.288% (inactive)
COCCOCCO	7.91% (inactive)
CCC(COC(=O)c1cc(OC)c(OC)c(OC)c1)(c1ccccc1)N(C)C (stereo unspecified)	-1.29% (inactive)
CCCCCCCCCCOC(=O)c1ccccc1C(=O)OCCCCCCCCCC	-0.266% (inactive)
